According to PubChem BioAssay AID1159580 (chemical genetic matrix, 2015):
The whole screen tested about 5,500 compounds, of which about 2,000 (36%) were called active. About 18% were inconclusive and are not listed. Cut-off read from the data, not from the text of the source: active = normalized growth mostly below about 0.91 (no sharp cut-off); inconclusive = no clear call, values can overlap the other calls; inactive = mostly above about 0.92. This is one part of the list.

Test: chemical genetic growth profiling, strain panel (AID 1159580);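 note: tested at 20 µM; growth read once vehicle control cultures reached saturation at 30 °C; 1 = growth at the plate median or of vehicle wells; lower values mean less growth of the strain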
Settings: growth OD

Measured: normalized growth

CN(N=O)C(=O)N[C@@H]1[C@@H](O)[C@H](O)[C@@H](CO)O[C@@H]1O
inactive: S. cerevisiae deletion strains, locus YJL187C, strain SWE1 (second series), active compounds read low 1.01 | S. cerevisiae deletion strains, locus YJR043C, strain POL32, active compounds read low 1.01 | S. cerevisiae deletion strains, locus YJR066W, strain TOR1, active compounds read low 0.99 | S. cerevisiae deletion strains, locus YKL009W, strain mrt4, active compounds read low 1.05 | S. cerevisiae deletion strains, locus YKL068W, active compounds read low 1 | S. cerevisiae deletion strains, locus YKL085W, strain MDH1 (second series), active compounds read low 1.01 | S. cerevisiae deletion strains, locus YKL085W, strain MDH1, active compounds read low 1.01 | S. cerevisiae deletion strains, locus YKL160W, strain elf1, active compounds read low 1.02 | S. cerevisiae deletion strains, locus YKR001C, strain vps1, active compounds read low 1 | S. cerevisiae deletion strains, locus YKR026C, strain gcn3, active compounds read low 0.973 | S. cerevisiae deletion strains, locus YKR091W, strain srl3, active compounds read low 0.988 | S. cerevisiae deletion strains, locus YLL001W, strain dnm1, active compounds read low 0.987 | S. cerevisiae deletion strains, locus YLL026W, active compounds read low 0.994 | S. cerevisiae deletion strains, locus YLL041C, strain sdh2, active compounds read low 0.971 | S. cerevisiae deletion strains, locus YLR027C, strain aat2, active compounds read low 1.01 | S. cerevisiae deletion strains, locus YLR039C, strain RIC1, active compounds read low 1.03 | S. cerevisiae deletion strains, locus YLR058C, strain SHM2, active compounds read low 1.01 | S. cerevisiae deletion strains, locus YLR102C, strain apc9, active compounds read low 0.999 | S. cerevisiae deletion strains, locus YLR113W, strain HOG1, active compounds read low 1.03 | S. cerevisiae deletion strains, locus YLR221C, strain rsa3, active compounds read low 0.99 | S. cerevisiae deletion strains, locus YLR258W, strain gsy2, active compounds read low 0.985 | S. cerevisiae deletion strains, locus YLR262C, strain YPT6 (second series), active compounds read low 0.978 | S. cerevisiae deletion strains, locus YLR262C, strain YPT6, active compounds read low 1.02 | S. cerevisiae deletion strains, locus YLR268W, strain sec22, active compounds read low 0.999 | S. cerevisiae deletion strains, locus YLR320W, strain mms22, active compounds read low 0.977 | S. cerevisiae deletion strains, locus YLR330W, strain CHS5, active compounds read low 1.01 | S. cerevisiae deletion strains, locus YLR342W, strain FKS1 (second series), active compounds read low 1.06 | S. cerevisiae deletion strains, locus YLR342W, strain FKS1, active compounds read low 1.01 | S. cerevisiae deletion strains, locus YLR357W, strain rsc2, active compounds read low 0.958 | S. cerevisiae deletion strains, locus YLR370C, strain arc18, active compounds read low 0.999 | S. cerevisiae deletion strains, locus YLR371W, strain rom2, active compounds read low 1.02 | S. cerevisiae deletion strains, locus YLR384C, strain iki3, active compounds read low 0.986 | S. cerevisiae deletion strains, locus YLR418C, strain cdc73, active compounds read low 0.994 | S. cerevisiae deletion strains, locus YML016C, strain PPZ1, active compounds read low 1 | S. cerevisiae deletion strains, locus YML032C, strain rad52, active compounds read low 1.02 | S. cerevisiae deletion strains, locus YML120C, strain ndi1, active compounds read low 0.986 | S. cerevisiae deletion strains, locus YML124C, strain tub3, active compounds read low 1 | S. cerevisiae deletion strains, locus YMR058W, strain fet3, active compounds read low 1 | S. cerevisiae deletion strains, locus YMR078C, strain ctf18, active compounds read low 1.01 | S. cerevisiae deletion strains, locus YMR125W, strain sto1, active compounds read low 0.954 | S. cerevisiae deletion strains, locus YMR129W, active compounds read low 1 | S. cerevisiae deletion strains, locus YMR205C, strain PFK2, active compounds read low 0.98 | S. cerevisiae deletion strains, locus YMR223W, strain ubp8, active compounds read low 1.04 | S. cerevisiae deletion strains, locus YMR231W, strain pep5, active compounds read low 0.994 | S. cerevisiae deletion strains, locus YMR307W, strain GAS1, active compounds read low 1.04 | S. cerevisiae deletion strains, locus YNL067W, strain RPL9B, active compounds read low 1.03 | S. cerevisiae deletion strains, locus YNL071W, strain lat1, active compounds read low 0.983 | S. cerevisiae deletion strains, locus YNL128W, strain TEP1, active compounds read low 1.03 | S. cerevisiae deletion strains, locus YNL153C, strain GIM3, active compounds read low 0.997 | S. cerevisiae deletion strains, locus YNL183C, strain NPR1, active compounds read low 0.983 | S. cerevisiae deletion strains, locus YNL209W, strain ssb2, active compounds read low 0.982 | S. cerevisiae deletion strains, locus YNL233W, strain BNI4, active compounds read low 1.01 | S. cerevisiae deletion strains, locus YNL248C, strain rpa49, active compounds read low 0.978 | S. cerevisiae deletion strains, locus YNL250W, strain rad50, active compounds read low 1.03 | S. cerevisiae deletion strains, locus YNL271C, strain bni1, active compounds read low 1 | S. cerevisiae deletion strains, locus YNL298W, strain CLA4, active compounds read low 1.01 | S. cerevisiae deletion strains, locus YNL307C, strain MCK1, active compounds read low 1.02 | S. cerevisiae deletion strains, locus YNL322C, strain KRE1 (second series), active compounds read low 1.01 | S. cerevisiae deletion strains, locus YNR049C, strain mso1, active compounds read low 0.983 | S. cerevisiae deletion strains, locus YNR052C, strain pop2, active compounds read low 1.01 | S. cerevisiae deletion strains, locus YOL012C, strain htz1 0.87 | S. cerevisiae deletion strains, locus YOL147C, strain pex11, active compounds read low 1.01 | S. cerevisiae deletion strains, locus YOR001W, strain rrp6, active compounds read low 0.995 | S. cerevisiae deletion strains, locus YOR061W, strain CKA2, active compounds read low 1.01 | S. cerevisiae deletion strains, locus YOR069W, strain VPS5, active compounds read low 1.01 | S. cerevisiae deletion strains, locus YOR070C, strain gyp1, active compounds read low 1.01 | S. cerevisiae deletion strains, locus YOR080W, strain dia2, active compounds read low 0.996 | S. cerevisiae deletion strains, locus YOR083W, strain WHI5, active compounds read low 0.986 | S. cerevisiae deletion strains, locus YOR106W, strain vam3, active compounds read low 1.01 | S. cerevisiae deletion strains, locus YOR136W, strain idh2, active compounds read low 1 | S. cerevisiae deletion strains, locus YOR144C, strain elg1, active compounds read low 1.01 | S. cerevisiae deletion strains, locus YOR184W, strain ser1, active compounds read low 1.01 | S. cerevisiae deletion strains, locus YOR231W, strain MKK1, active compounds read low 1.02 | S. cerevisiae deletion strains, locus YOR265W, strain rbl2, active compounds read low 1 | S. cerevisiae deletion strains, locus YOR270C, strain vph1, active compounds read low 0.936 | S. cerevisiae deletion strains, locus YOR290C, strain snf2, active compounds read low 1 | S. cerevisiae deletion strains, locus YOR316C, strain cot1, active compounds read low 1 | S. cerevisiae deletion strains, locus YPL051W, strain arl3, active compounds read low 1.02 | S. cerevisiae deletion strains, locus YPL078C, strain atp4, active compounds read low 0.993 | S. cerevisiae deletion strains, locus YPL106C, strain sse1, active compounds read low 1.02 | S. cerevisiae deletion strains, locus YPL240C, strain hsp82, active compounds read low 0.983 | S. cerevisiae deletion strains, locus YPL256C, strain CLN2, active compounds read low 1.06 | S. cerevisiae deletion strains, locus YPR119W, strain clb2, active compounds read low 1 | S. cerevisiae deletion strains, locus YPR141C, strain kar3, active compounds read low 0.996 | S. cerevisiae deletion strains, locus YPR163C, strain tif3, active compounds read low 1 | S. cerevisiae deletion strains, locus YPR167C, strain met16, active compounds read low 1.01 | S. cerevisiae deletion strains, strain wtn01, active compounds read low 1 | S. cerevisiae strains, strain wild type, active compounds read low 1.01
